Binding signal data for one sequence are collected here from PMC7862700, “An all-to-all approach to the identification of sequence-specific readers for epigenetic DNA modifications on cytosine”.

Test in all cases: DAPPL (digital affinity profiling via proximity ligation, sequencing); 10 mM Tris-HCl pH 7.5, 50 mM NaCl, 1 mM DTT, 4% glycerol, room temperature, 30 min; GST-TFs on glutathione beads, 16-mer random dsDNA library, 0.1% formaldehyde crosslink after washing; high values mean tight binding
Experiment [1] concerns the target T1, FEV (Homo sapiens, UniProt Q99581 1-238).
T1 sequence: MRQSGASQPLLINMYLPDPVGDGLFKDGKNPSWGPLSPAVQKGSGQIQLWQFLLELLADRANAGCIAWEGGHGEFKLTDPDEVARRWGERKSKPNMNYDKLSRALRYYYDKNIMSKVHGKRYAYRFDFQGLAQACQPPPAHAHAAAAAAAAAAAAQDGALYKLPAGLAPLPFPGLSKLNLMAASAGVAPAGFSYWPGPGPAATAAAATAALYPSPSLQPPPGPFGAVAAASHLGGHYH
The conditions noted are these: protein: recombinant; tags: N-terminal GST; dsDNA, one strand shown. Summed up: (§1)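 In yeast, human transcription factors were expressed with a GST fusion, then pulled down on glutathione beads and given DNA barcodes. Pooled with a tag-only sample, they were exposed to 200 nmole of a 16-mer random double-stranded DNA library (Tris/NaCl/DTT/glycerol buffer, room temperature, 30 min), washed, crosslinked with 0.1% formaldehyde, proximity-ligated using BsaI/T4 ligase for 1 h at 37 °C, PCR-amplified and read on an Illumina NextSeq500. Each hexamer's frequency of reads for a factor, divided by the matching frequency for the tag-only sample, gives the binding signal.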

The target of experiment [2] is ETV5 (Homo sapiens, UniProt P41161 1-510). The conditions noted are these: protein: recombinant; tags: N-terminal GST; dsDNA, one strand shown. Summed up:
as §1

In experiment [3] the target is HSF1 (Homo sapiens, UniProt Q00613 1-529). To be noted: protein: recombinant; tags: N-terminal GST; chain copies: 3; dsDNA, one strand shown. Summed up: as §1
For experiment [4], the target named is T2, SPIC (Homo sapiens, UniProt Q8N5J4 1-248).
T2 sequence: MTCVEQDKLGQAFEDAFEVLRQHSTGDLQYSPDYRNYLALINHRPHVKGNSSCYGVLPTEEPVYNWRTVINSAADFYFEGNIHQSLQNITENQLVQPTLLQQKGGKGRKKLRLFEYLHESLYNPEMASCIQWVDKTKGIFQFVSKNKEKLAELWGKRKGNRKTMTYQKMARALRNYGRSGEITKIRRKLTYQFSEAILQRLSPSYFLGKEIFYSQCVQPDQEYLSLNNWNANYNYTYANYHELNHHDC
To be noted: protein: recombinant; tags: N-terminal GST; dsDNA, one strand shown. Summed up: as §1

Experiment [5] has as its target ELF4 (Homo sapiens, UniProt Q99607 1-663). The conditions noted are these: protein: recombinant; tags: N-terminal GST; dsDNA, one strand shown. The gist of the method:
as §1

Experiment [6] deals with T3, ELK4 (Homo sapiens, UniProt P28324-2 1-405).
T3 sequence: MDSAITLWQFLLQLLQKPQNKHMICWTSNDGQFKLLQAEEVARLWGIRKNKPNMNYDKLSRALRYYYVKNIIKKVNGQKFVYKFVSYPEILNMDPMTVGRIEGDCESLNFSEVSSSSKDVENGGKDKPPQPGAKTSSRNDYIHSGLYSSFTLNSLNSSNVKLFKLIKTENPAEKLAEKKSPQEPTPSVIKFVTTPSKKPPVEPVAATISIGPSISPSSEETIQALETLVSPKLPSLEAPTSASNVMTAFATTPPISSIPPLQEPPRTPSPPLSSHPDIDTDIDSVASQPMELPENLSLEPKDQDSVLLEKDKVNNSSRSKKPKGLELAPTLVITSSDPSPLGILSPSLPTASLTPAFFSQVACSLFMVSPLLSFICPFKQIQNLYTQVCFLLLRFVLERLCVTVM
To be noted: protein: recombinant; tags: N-terminal GST; dsDNA, one strand shown. Summed up:
as §1

For experiment [7], the target named is T4, ETV2 (Homo sapiens, UniProt O00321 1-342).
T4 sequence: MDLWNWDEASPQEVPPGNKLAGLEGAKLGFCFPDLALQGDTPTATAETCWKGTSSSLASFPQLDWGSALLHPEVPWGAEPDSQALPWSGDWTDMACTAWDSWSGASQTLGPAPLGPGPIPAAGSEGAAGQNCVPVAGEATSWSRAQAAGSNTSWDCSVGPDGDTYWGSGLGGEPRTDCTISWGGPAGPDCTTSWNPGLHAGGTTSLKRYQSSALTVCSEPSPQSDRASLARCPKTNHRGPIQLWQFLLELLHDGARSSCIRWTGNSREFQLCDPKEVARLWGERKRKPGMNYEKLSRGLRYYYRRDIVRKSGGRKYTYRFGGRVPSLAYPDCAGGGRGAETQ
The conditions noted are these: protein: recombinant; tags: N-terminal GST; dsDNA, one strand shown. The gist of the method:
as §1

For experiment [8], the target named is T5, ELF3 (Homo sapiens, UniProt P78545 1-371).
T5 sequence: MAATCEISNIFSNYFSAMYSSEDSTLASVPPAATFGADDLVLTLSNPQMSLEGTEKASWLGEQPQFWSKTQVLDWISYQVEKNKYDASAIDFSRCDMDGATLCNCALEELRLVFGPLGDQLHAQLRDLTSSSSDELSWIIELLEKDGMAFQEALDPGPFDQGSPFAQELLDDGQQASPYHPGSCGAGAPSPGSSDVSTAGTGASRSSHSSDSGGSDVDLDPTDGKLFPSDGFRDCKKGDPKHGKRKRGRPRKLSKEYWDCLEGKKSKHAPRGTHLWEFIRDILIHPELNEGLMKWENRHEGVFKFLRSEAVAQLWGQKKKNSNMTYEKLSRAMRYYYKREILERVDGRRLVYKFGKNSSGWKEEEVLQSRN
The conditions noted are these: protein: recombinant; tags: N-terminal GST; dsDNA, one strand shown. The gist of the method:
as §1

The target in experiment [9] is CRX (Homo sapiens, UniProt O43186 1-299). The conditions noted are these: protein: recombinant; tags: N-terminal GST; dsDNA, one strand shown. Summed up: as §1
The target in experiment [10] is ETV1 (Homo sapiens, UniProt P50549 1-477). The conditions noted are these: protein: recombinant; tags: N-terminal GST; dsDNA, one strand shown. The gist of the method:
as §1

Experiment [11] has as its target T6, ERF (Homo sapiens, UniProt P50548 1-548).
T6 sequence: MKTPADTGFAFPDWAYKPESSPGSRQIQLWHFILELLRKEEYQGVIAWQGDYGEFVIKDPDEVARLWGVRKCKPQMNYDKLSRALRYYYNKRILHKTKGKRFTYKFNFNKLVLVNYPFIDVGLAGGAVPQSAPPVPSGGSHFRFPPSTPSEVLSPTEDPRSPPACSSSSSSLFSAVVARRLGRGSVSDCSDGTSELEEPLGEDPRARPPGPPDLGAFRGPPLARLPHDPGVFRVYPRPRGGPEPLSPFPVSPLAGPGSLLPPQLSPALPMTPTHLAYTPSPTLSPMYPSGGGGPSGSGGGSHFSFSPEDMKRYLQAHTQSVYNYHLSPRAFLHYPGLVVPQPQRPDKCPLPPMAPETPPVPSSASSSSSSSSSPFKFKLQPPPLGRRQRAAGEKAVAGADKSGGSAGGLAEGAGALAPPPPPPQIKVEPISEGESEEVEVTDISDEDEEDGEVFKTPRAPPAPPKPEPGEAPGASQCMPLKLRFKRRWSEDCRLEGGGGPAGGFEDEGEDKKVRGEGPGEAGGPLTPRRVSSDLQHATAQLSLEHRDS
The conditions noted are these: protein: recombinant; tags: N-terminal GST; dsDNA, one strand shown. Summed up:
as §1

The target in experiment [12] is T7, ETV3L (Homo sapiens, UniProt Q6ZN32 1-361).
T7 sequence: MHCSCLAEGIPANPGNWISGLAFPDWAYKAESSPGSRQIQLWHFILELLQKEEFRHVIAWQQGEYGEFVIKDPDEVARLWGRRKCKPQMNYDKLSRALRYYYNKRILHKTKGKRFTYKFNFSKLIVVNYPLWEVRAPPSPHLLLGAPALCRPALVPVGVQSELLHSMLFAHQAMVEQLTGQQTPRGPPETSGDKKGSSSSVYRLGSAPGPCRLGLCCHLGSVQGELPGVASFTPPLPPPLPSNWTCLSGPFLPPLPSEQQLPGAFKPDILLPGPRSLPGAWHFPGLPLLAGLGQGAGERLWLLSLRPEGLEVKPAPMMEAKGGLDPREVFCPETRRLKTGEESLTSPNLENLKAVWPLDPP
To be noted: protein: recombinant; tags: N-terminal GST; dsDNA, one strand shown. The gist of the method: as §1

Experiment [13] addresses T8, ETS2 (Homo sapiens, UniProt P15036 1-469).
T8 sequence: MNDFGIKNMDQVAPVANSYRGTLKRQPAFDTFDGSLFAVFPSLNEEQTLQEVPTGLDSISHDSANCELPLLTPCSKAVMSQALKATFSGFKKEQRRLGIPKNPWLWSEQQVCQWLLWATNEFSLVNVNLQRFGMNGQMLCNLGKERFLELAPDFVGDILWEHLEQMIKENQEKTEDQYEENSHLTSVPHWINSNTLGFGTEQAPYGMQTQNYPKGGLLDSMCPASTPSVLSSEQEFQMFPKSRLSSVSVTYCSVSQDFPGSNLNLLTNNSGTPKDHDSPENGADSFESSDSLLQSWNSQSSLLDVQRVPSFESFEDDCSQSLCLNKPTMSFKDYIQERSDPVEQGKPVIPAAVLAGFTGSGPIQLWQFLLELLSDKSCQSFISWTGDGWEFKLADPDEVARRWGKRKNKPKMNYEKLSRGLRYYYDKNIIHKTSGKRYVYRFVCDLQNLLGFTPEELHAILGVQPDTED
To be noted: protein: recombinant; tags: N-terminal GST; dsDNA, one strand shown. Summed up: as §1

The target of experiment [14] is T9, SPDEF (Homo sapiens, UniProt O95238 1-335).
T9 sequence: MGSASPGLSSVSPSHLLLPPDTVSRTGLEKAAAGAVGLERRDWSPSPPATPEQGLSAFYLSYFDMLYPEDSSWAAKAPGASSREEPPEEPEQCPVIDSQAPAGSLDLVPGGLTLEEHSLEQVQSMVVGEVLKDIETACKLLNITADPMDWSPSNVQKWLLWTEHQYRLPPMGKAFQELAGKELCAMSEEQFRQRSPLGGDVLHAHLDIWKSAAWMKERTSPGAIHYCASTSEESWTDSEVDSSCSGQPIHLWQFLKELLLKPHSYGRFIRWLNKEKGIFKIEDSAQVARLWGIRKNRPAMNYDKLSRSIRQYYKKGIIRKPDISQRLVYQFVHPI
To be noted: protein: recombinant; tags: N-terminal GST; dsDNA, one strand shown. The gist of the method: as §1

For experiment [15], the target named is T10, ETV7 (Homo sapiens, UniProt Q9Y603 1-341).
T10 sequence: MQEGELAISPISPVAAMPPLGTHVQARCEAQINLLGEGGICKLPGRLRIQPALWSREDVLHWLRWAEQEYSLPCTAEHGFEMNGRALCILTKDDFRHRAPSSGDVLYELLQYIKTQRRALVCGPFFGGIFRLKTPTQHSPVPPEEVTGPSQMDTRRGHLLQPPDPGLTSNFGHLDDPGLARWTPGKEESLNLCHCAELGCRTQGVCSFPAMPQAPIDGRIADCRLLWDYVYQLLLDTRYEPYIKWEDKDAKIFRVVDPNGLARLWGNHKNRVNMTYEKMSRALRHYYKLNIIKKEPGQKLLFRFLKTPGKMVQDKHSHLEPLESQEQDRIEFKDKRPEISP
The conditions noted are these: protein: recombinant; tags: N-terminal GST; dsDNA, one strand shown. Summed up:
as §1

For experiment [16], the target named is T11, ELF5 (Homo sapiens, UniProt Q9UKW6-2 1-255).
T11 sequence: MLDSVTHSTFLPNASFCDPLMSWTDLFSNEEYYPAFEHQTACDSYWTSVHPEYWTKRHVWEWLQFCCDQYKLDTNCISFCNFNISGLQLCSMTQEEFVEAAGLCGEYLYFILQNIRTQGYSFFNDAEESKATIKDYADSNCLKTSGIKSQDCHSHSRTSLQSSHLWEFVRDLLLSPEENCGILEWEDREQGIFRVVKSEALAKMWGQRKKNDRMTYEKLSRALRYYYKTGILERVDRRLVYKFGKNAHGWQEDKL
The conditions noted are these: protein: recombinant; tags: N-terminal GST; dsDNA, one strand shown. The gist of the method:
as §1

The target in experiment [17] is T12, ETV3 (Homo sapiens, UniProt P41162-2 1-143).
T12 sequence: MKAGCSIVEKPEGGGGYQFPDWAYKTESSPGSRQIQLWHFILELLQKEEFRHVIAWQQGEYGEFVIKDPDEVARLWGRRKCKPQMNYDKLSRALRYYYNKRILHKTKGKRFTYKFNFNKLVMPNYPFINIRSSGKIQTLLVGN
To be noted: protein: recombinant; tags: N-terminal GST; dsDNA, one strand shown. Summed up:
as §1

The target of experiment [18] is ETV6 (Homo sapiens, UniProt P41212 1-452). To be noted: protein: recombinant; tags: N-terminal GST; dsDNA, one strand shown. The gist of the method:
as §1

Chain of HSF1 (Q00613 whole entry): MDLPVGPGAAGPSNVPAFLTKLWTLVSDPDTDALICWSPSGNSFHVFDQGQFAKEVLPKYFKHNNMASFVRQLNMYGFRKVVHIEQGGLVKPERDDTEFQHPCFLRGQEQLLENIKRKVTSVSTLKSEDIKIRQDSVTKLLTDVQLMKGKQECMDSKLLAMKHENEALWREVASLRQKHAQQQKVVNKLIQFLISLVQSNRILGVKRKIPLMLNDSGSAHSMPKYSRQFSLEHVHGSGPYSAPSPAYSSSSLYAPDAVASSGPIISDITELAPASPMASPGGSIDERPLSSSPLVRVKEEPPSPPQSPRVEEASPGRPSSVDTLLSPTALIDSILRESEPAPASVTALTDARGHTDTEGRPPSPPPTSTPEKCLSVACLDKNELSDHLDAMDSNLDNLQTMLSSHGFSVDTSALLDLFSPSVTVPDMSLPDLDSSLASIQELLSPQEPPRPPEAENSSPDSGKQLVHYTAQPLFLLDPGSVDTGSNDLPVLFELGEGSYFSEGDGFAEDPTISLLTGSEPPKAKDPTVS
Chain of ETV5 (P41161 whole entry): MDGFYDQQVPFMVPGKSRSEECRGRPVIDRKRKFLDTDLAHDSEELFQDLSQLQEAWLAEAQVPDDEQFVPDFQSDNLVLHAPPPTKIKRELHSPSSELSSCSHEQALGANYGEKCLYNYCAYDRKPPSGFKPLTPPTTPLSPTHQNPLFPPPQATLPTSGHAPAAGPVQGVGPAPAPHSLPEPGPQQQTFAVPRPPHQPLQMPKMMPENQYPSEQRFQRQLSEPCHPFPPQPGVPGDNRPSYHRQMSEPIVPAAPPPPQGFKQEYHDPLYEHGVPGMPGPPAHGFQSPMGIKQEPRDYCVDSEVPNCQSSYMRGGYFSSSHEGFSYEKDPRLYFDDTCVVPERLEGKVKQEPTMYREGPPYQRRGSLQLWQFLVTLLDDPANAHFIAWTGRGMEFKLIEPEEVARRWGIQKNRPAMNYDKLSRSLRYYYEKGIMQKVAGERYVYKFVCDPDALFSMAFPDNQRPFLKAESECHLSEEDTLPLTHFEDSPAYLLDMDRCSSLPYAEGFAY
Chain of ELF4 (Q99607 whole entry): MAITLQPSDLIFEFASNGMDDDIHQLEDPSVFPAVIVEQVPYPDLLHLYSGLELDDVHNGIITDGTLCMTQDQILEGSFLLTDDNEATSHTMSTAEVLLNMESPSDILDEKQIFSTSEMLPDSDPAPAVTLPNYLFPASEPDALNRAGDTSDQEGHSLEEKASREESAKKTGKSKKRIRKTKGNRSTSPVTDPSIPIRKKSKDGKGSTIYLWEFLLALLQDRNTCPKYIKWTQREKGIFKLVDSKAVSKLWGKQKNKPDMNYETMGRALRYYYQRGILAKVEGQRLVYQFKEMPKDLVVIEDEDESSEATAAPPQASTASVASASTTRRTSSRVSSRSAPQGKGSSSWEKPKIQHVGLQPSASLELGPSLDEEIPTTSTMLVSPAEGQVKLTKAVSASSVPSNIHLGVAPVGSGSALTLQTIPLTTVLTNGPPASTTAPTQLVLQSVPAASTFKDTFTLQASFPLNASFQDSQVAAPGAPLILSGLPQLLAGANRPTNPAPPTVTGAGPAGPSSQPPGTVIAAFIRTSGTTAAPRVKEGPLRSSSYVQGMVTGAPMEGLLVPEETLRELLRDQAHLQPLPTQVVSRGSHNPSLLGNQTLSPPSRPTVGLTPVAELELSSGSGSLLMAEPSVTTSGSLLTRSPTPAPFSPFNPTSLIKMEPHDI
Chain of CRX (O43186 whole entry): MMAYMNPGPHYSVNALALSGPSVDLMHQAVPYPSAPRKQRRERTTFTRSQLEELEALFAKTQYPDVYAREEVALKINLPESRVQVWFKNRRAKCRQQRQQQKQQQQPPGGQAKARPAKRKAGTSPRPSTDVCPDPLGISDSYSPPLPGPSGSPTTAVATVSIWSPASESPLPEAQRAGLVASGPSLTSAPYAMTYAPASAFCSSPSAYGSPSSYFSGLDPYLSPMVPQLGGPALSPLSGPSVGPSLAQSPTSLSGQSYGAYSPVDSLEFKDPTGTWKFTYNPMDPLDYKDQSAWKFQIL
Chain of ETV6 (P41212 whole entry): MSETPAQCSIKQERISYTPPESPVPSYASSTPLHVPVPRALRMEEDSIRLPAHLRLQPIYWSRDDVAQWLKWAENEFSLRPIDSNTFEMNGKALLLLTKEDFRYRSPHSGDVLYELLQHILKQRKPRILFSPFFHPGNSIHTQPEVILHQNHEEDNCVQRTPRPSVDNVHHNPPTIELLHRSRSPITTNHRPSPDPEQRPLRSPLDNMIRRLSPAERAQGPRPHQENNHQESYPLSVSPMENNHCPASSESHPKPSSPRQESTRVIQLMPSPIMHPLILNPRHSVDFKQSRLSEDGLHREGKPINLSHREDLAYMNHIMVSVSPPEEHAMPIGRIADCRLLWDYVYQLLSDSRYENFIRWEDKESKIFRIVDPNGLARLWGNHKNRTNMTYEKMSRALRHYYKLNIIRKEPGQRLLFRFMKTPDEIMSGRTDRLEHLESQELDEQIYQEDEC
Chain of ETV1 (P50549 whole entry): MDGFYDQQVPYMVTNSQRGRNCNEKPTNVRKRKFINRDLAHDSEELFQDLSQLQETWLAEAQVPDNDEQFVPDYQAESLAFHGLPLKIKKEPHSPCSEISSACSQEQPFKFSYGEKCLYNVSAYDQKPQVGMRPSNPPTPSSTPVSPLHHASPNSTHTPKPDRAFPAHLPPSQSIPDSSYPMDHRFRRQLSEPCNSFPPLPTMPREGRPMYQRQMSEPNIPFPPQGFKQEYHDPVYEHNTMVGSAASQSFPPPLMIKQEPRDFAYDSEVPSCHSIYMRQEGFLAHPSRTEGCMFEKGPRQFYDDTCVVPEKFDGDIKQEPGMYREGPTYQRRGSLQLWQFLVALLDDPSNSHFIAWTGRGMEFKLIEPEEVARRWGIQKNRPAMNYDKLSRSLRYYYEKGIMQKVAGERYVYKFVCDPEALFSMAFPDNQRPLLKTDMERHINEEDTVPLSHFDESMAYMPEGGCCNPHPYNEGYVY

For TCCTAG, the binding signal in experiment [1] is 1.19 fold enrichment (6-mer frequency, TF over GST control); in experiment [2] it was 1.33 fold enrichment (6-mer frequency, TF over GST control); in experiment [3], 1.45 fold enrichment (6-mer frequency, TF over GST control); in experiment [4], 1.2 fold enrichment (6-mer frequency, TF over GST control); in experiment [5] it was 1.29 fold enrichment (6-mer frequency, TF over GST control); in [6] it was 1.24 fold enrichment (6-mer frequency, TF over GST control). In addition, the binding signal in experiment [7] is 1.23 fold enrichment (6-mer frequency, TF over GST control); in experiment [8] it was 1.2 fold enrichment (6-mer frequency, TF over GST control); in experiment [9], 1.29 fold enrichment (6-mer frequency, TF over GST control); in experiment [10] it was 1.41 fold enrichment (6-mer frequency, TF over GST control); in [11] it was 1.26 fold enrichment (6-mer frequency, TF over GST control); in experiment [12] it was 1.08 fold enrichment (6-mer frequency, TF over GST control). Besides, the binding signal in experiment [13] was 1.26 fold enrichment (6-mer frequency, TF over GST control); in experiment [14], 1.4 fold enrichment (6-mer frequency, TF over GST control); in experiment [15], 1.25 fold enrichment (6-mer frequency, TF over GST control); in [16] it was 1.41 fold enrichment (6-mer frequency, TF over GST control); in experiment [17] it was 1.32 fold enrichment (6-mer frequency, TF over GST control); in [18] it was 1.26 fold enrichment (6-mer frequency, TF over GST control).
